Measured values published in PubChem BioAssay.
Unmarked numbers belong to inactive results. Active and inactive are the calls of the source. Rule as the data show it: active = inhibition above about 30%; inactive = the rest.

Experiment: growth suppression of yeast trafficking mutant, preliminary HTS, modulators of trafficking downstream of Golgi apparatus project, 1536-format plate, OD 615 nm (AID 637)
Conditions: yeast transport mutant growth, absorbance 615 nm, 18 h; hits give high values

SMILES	inhibition
CN=C1CC(C)(C)CC(=O)/C1=C(/O)CCC(=O)NC	-3.97%
CC(C)(C)NC(=O)Cn1nnc(-c2cccs2)n1	0%
Nc1nnc(SCC(=O)N2CCc3ccccc32)n1-c1ccccc1	0.32%
O=C(CSc1ncnc2c1oc1ccccc12)Nc1ccccc1F	-1.33%
O=C(Nc1cccc(C(F)(F)F)c1)c1cccnc1N1CCCC1	-1.29%
Cc1cc(C(F)(F)F)nn1Cc1ccc(C(=O)NCc2ccco2)o1	0.82%
O=C(C1CCCN(S(=O)(=O)c2cccnc2)C1)N1CCN(c2ccccn2)CC1 (stereo not given)	-4%
O=C(CCn1c(=S)[nH]c2cc3c(cc2c1=O)OCO3)N1CCN(C2CCCCC2)CC1	-0.66%
CC(C)CC(=O)CN1C(=O)C2(OCCO2)c2ccccc21	1.83%
CNC(=O)CN(C#N)c1nc(N(C)C)nc(N(C)C)n1	-6.77%
O=C(Oc1ccc2c(c1)CCC2)N1CCOCC1	-5%
CCCn1c(N2CCN(CC(=O)Nc3ccc4c(c3)OCCO4)CC2)nc2ccccc21	4.59%
COCc1ccccc1Cn1cnc2c1c(=O)n(C)c(=O)n2C	0.49%
O=C(Nc1ccc(N2CCOCC2)cc1)c1cc2ccccc2o1	-10.8%
COc1ccc(N2C(=O)CC(NC3CC3)C2=O)cc1 (stereo not given)	-6%
COc1cccc(C(=O)NCc2nnc(SCC(=O)Nc3nccs3)n2-c2ccccc2)c1	1.17%
COCCCN1C(=O)C(O)=C(C(=O)c2ccco2)C1c1ccc(Br)cc1 (stereo not given)	0.81%
Cc1cccc(N2C(=O)CC(N3CCN(Cc4ccc(Cl)cc4)CC3)C2=O)c1 (stereo not given)	0.82%
CS(=O)(=O)N(CC(=O)Nc1ccc2c(c1)OCCO2)Cc1ccccc1	-0.79%
O=C(O)CC1SC(=Nc2cccc(C(F)(F)F)c2)NC1=O (stereo not given)	1.29%

SMILES	inhibition
CCOC(=O)Nc1sc(=S)n(C)c1C	0.16%
CCCn1nc(NS(=O)(=O)c2ccccc2)c2cc3ccccc3nc21	5.45%
COc1ccc2[nH]c(=O)c(CN(Cc3cccs3)S(=O)(=O)c3cccc4nsnc34)cc2c1	1.43%
CC(C)C(c1nnnn1CC1CCCO1)N1CCN(Cc2ccc3c(c2)OCO3)CC1 (stereo not given)	-3.97%
COc1cc2c(cc1NC(=O)CN1CCN(S(=O)(=O)c3ccc(F)cc3)CC1)oc1ccccc12	3.33%
CCCn1c2c(c(O)c(C(=O)Nc3ccc(C)cn3)c1=O)CCCC2	-5.81%
O=S(=O)(Nc1cccnc1)c1cc(Cl)ccc1Cl	-3%
CCN(CC(=O)Nc1ccc(S(N)(=O)=O)cc1)S(=O)(=O)c1cc(C)ccc1OC	-1.67%
O=S(=O)(NCC(c1cccnc1)N1CCN(c2ccccc2)CC1)c1cc(F)ccc1F (stereo not given)	92% (active)
Cc1ccc2oc(C(=O)Nc3c(C)n(C)n(-c4ccccc4)c3=O)c(C)c2c1	-10.3%
C/C=C/c1ccc(OCCn2cncn2)c(OC)c1	0.66%
Cc1ccnc(SCCn2c(N3CCCCC3)nc3c2c(=O)n(C)c(=O)n3C)n1	-3%
CCN(CC)S(=O)(=O)c1ccc(NC2c3ccccc3C(=O)N2CCN2CCOCC2)cc1 (stereo not given)	-0.83%
CCC(=O)OCCn1c(=O)c2cc3c(=O)n(CCOC(=O)CC)c(=O)c3cc2c1=O	-4.83%
Cc1cc(Br)ccc1NC(=O)CCN1C(=O)c2ccncc2C1=O	-9.18%
Cc1cc(C(=O)O)ccc1-n1c(C)ccc1C	-4.52%
Cc1nn(-c2ccc(F)cc2)c2sc(C(=O)OCC(=O)N3CCC(C)CC3)cc12	-5.81%
CCOCCCNC(=O)C1CCN(C(=O)Nc2ccc(Cl)cc2)CC1	-1%
CCOc1ccccc1NC(=O)CN(c1ccc(C)cc1)S(=O)(=O)c1c(C)noc1C	5.56%
CC(C)(CO)NC(=O)CCCOc1ccc(Cl)cc1Cl	0.17%
